Experimental findings from PubChem BioAssay (NCI) are described below.

Compounds without any hit were thinned out: in the full panel of roughly 83,000, 20% have a hit.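 48-hour exposure, single concentration, 96-well plates; percent growth endpoint where 0 means no net growth. Active: below 10.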 A number with no mark means an inactive call. Activity calls are given as the source filed them.

For the first experiment, the system named is OVCAR-4 ovarian. Put plainly: NCI-60 one-dose screen, 48 h (100 = growth as untreated, 0 = no growth, -100 = all killed). Conditions: 10 µM unless noted.
Turning to `O=C(NNc1nc2cc(F)c(F)cc2n2cccc12)c1ncccn1`, the growth is 13.4%.
Same read-out and setting: for `O=C(CN1C(=O)CSC1=O)Nc1ccc(C(=O)/C=C/c2cc3ccccc3nc2Cl)cc1` the value was 46.4%.
Same read-out and setting: as for `O=C(C[n+]1ccnc2ccccc21)c1ccc(O)c(O)c1`, the figure is 46.6%; as for `Cn1ccnc1C(=O)/C=C/c1ccc(C(=O)Nc2ccc(NC(=O)CCNC(=O)c3csc(Br)n3)cc2)cc1`, 64.1%; as for `COc1ccc(Oc2ccc(C3CC(c4cc(OC)c(OC)c(OC)c4)=NN3C(C)=O)cc2)cc1` (stereo unspecified), 18%.
Same read-out and setting: for `O=C1/C(=C/c2ccccc2[N+](=O)[O-])Oc2ccc(O)cc21` the value was 34.8%; for `O=c1c2ccccc2nc(COc2ccccc2)n1/N=C/C=C/c1ccccc1`, 90%; for `C#C[C@]1(O)CC[C@H]2[C@@H]3CC=C4c5sc(C6CC6)nc5CC[C@]4(C)[C@H]3CC[C@@]21C`, 107%.
Regarding `Cc1ccc(S(=O)(=O)N/N=C/c2cn(-c3ccc(F)cc3)nc2-c2ccc(S(C)(=O)=O)cc2)cc1`, the growth is 101%.
For `C#C[C@]1(O)CC[C@H]2[C@@H]3CC=C4c5sc(-c6ccccn6)nc5CC[C@]4(C)[C@H]3CC[C@@]21C`, the growth was 98.6%.
For `CCOC(=O)c1c(NC(=O)c2cccc(C(F)(F)F)c2)sc2c(CN3CCN(C)CC3)c(O)ccc12`, the growth is 26.8%.
As for `CCOC(=O)Nc1ccc(-c2nc(-c3cccc(O)c3)c(-c3ccnc(Br)c3)[nH]2)cc1`, the growth was 13.6%.
For `COc1ccc(NS(=O)(=O)c2ccc(-c3cnc(C4CC4)o3)cc2)cc1Cl`, the growth is 52.5%.
The same measure, in the same setting: as for `O=S(=O)(Nc1ccc(I)c(Cl)c1)c1ccc(-c2cnc(C3CC3)o2)cc1`, the figure is 56.8%; as for `O=S(=O)(Nc1ccc2c(c1)OC(F)(F)O2)c1ccc(-c2cnc(C3CC3)o2)cc1`, 59.4%.
Turning to `O=C(CN1CCN(c2cc(=O)n(-c3ccccc3)c3ccccc23)CC1)Nc1ccc([N+](=O)[O-])cc1`, the growth is 65.9%.
Consider `CN(c1ccc(Cl)cc1)S(=O)(=O)c1ccc(-c2cnc(C3CC3)o2)cc1`, for which the growth was 54.7%.
For `O=C(/C=C/c1cn(-c2ccccc2)nc1-c1ccc(Cl)cc1)c1cc2ccccc2oc1=O`, the growth is 57.2%.
Still for that read-out and setting: for `O=C1C[C@@H](c2ccccc2)Oc2c(Cc3ccccc3O)c(O)c(Cc3cc(Cc4cc(Cc5ccccc5O)ccc4O)ccc3O)c(O)c21` the value was 99.6%.
The same measure, in the same setting: for `CCC(CC)N1C(=O)/C(=c2\sc3n(c2=O)C2C(NN=3)N(CC)C(=O)N2CC)c2ccccc21` (stereo unspecified) the value was 38.4%; for `COC(=O)Nc1ccc(-c2nc(-c3cccc(O)c3)c(-c3ccnc(Br)c3)[nH]2)cc1`, 45.5%; for `CC(=O)Nc1ccc(NC(=O)Nc2cccc(-c3nc(-c4ccc(NC(=O)c5cccs5)cc4Cl)no3)c2)cc1C(F)(F)F`, -94.5% (active).
Regarding `O=S(=O)(Nc1cc(Cl)cc(Cl)c1)c1ccc(-c2cnc(C3CC3)o2)cc1`, the growth was 63.6%.
In the case of `CC(=O)Nc1ccc(NC(=O)Nc2cccc(-c3nc(-c4ccc(NC(=O)c5cccnc5)cc4Cl)no3)c2)cc1C(F)(F)F`, the growth was -53.7% (active).
As to `O=C(Nc1cccc(-c2nc(-c3ccc(NC(=O)c4cccs4)cc3Cl)no2)c1)Nc1ccc(NC(=O)C2CC2)c(C(F)(F)F)c1`, the growth was -81.3% (active).
Take `CN1C(=O)N(C)C2Nn3c(s/c(=C\c4ccccn4)c3=O)=NC21` (stereo unspecified): the growth is 104%.

Another experiment relates to SK-OV-3 ovarian. Described as above. Particulars: 10 µM unless noted.
Turning to `CCC(=O)Nc1ccc(-c2nc(-c3cccc(O)c3)c(-c3ccnc(Br)c3)[nH]2)cc1`, the growth was 93.9%.
With `COc1cc(C2=NN(C(C)=O)C(c3ccc(N4CCOCC4)cc3)C2)cc(OC)c1OC` (stereo unspecified), the growth was 97.4%.
With `CCC(=O)Nc1cc(Nc2cc(NC3CC3)n3ncc(C#N)c3n2)ccc1C`, the growth is 21.6%.
The same measure, in the same setting: for `O=C(CSc1ccc(-c2nc3ccccc3[nH]2)cn1)N1CCN(c2ccccc2F)CC1` the value was 95.4%; for `NCCN1CCN(c2nc(-c3ccccc3)nc3nc(-c4ccccc4)oc23)CC1`, 100%.
Same read-out and setting: for `CCN(CC)Cc1c(-c2cccc(OC(F)(F)F)c2)[nH]c2ccc(N3CCCC3)cc2c1=O` the value was 111%; for `C#C[C@]1(O)CC[C@H]2[C@@H]3CC=C4c5sc(-c6ccc(OC)cc6)nc5CC[C@]4(C)[C@H]3CC[C@@]21C`, 53.8%.
For `C#C[C@]1(O)CC[C@H]2[C@@H]3CC=C4c5sc(Nc6cc(OC)ccc6OC)nc5CC[C@]4(C)[C@H]3CC[C@@]21C`, the growth is 5.82% (active).
Regarding `O=C(Nc1cccc(-c2nc(-c3ccc(NC(=O)c4cccnc4)cc3Cl)no2)c1)Nc1ccc(NC(=O)C2CC2)c(C(F)(F)F)c1`, the growth was -48.3% (active).
On the same count and under the same terms, as for `O=C(Nc1ccc(-c2nc(-c3cccc(O)c3)c(-c3ccnc(Br)c3)[nH]2)cc1)c1ccccc1`, the figure is -5.97% (active); as for `COc1ccccc1N1CCN(C2=NN=C(c3cccc(Cl)c3)c3ccccc3C2)CC1`, 13.7%.
Still for that read-out and setting: for `O=C(CN1C(=O)CSC1=O)Nc1ccc(C(=O)/C=C/c2cc3ccccc3nc2Cl)cc1` the value was 101%.
Same read-out and setting: as for `O=C(C[n+]1ccnc2ccccc21)c1ccc(O)c(O)c1`, the figure is 112%; as for `Cn1ccnc1C(=O)/C=C/c1ccc(C(=O)Nc2ccc(NC(=O)CCNC(=O)c3csc(Br)n3)cc2)cc1`, 100%.
As for `COc1ccc(Oc2ccc(C3CC(c4cc(OC)c(OC)c(OC)c4)=NN3C(C)=O)cc2)cc1` (stereo unspecified), the growth is 50.9%.
With `O=C1/C(=C/c2ccccc2[N+](=O)[O-])Oc2ccc(O)cc21`, the growth was 84%.
In the case of `C#C[C@]1(O)CC[C@H]2[C@@H]3CC=C4c5sc(C6CC6)nc5CC[C@]4(C)[C@H]3CC[C@@]21C`, the growth was 116%.
Same read-out and setting: for `Cc1ccc(S(=O)(=O)N/N=C/c2cn(-c3ccc(F)cc3)nc2-c2ccc(S(C)(=O)=O)cc2)cc1` the value was 105%; for `C#C[C@]1(O)CC[C@H]2[C@@H]3CC=C4c5sc(-c6ccccn6)nc5CC[C@]4(C)[C@H]3CC[C@@]21C`, 76.8%.
Same read-out and setting: as for `CCOC(=O)c1c(NC(=O)c2cccc(C(F)(F)F)c2)sc2c(CN3CCN(C)CC3)c(O)ccc12`, the figure is 97.3%; as for `CCOC(=O)Nc1ccc(-c2nc(-c3cccc(O)c3)c(-c3ccnc(Br)c3)[nH]2)cc1`, 41.2%; as for `COc1ccc(NS(=O)(=O)c2ccc(-c3cnc(C4CC4)o3)cc2)cc1Cl`, 60%.
With `O=S(=O)(Nc1ccc(I)c(Cl)c1)c1ccc(-c2cnc(C3CC3)o2)cc1`, the growth is 50.2%.
Regarding `O=S(=O)(Nc1ccc2c(c1)OC(F)(F)O2)c1ccc(-c2cnc(C3CC3)o2)cc1`, the growth was 65.6%.
Still for that read-out and setting: for `O=C(CN1CCN(c2cc(=O)n(-c3ccccc3)c3ccccc23)CC1)Nc1ccc([N+](=O)[O-])cc1` the value was 99.3%; for `CN(c1ccc(Cl)cc1)S(=O)(=O)c1ccc(-c2cnc(C3CC3)o2)cc1`, 84.1%; for `O=C(/C=C/c1cn(-c2ccccc2)nc1-c1ccc(Cl)cc1)c1cc2ccccc2oc1=O`, 92.7%.
Turning to `O=C1C[C@@H](c2ccccc2)Oc2c(Cc3ccccc3O)c(O)c(Cc3cc(Cc4cc(Cc5ccccc5O)ccc4O)ccc3O)c(O)c21`, the growth was 103%.
In the case of `CCC(CC)N1C(=O)/C(=c2\sc3n(c2=O)C2C(NN=3)N(CC)C(=O)N2CC)c2ccccc21` (stereo unspecified), the growth was 42.6%.
For the compound `COC(=O)Nc1ccc(-c2nc(-c3cccc(O)c3)c(-c3ccnc(Br)c3)[nH]2)cc1`, the growth was 79.3%.
Still for that read-out and setting: as for `CC(=O)Nc1ccc(NC(=O)Nc2cccc(-c3nc(-c4ccc(NC(=O)c5cccs5)cc4Cl)no3)c2)cc1C(F)(F)F`, the figure is -66% (active); as for `O=S(=O)(Nc1cc(Cl)cc(Cl)c1)c1ccc(-c2cnc(C3CC3)o2)cc1`, 70.2%; as for `CC(=O)Nc1ccc(NC(=O)Nc2cccc(-c3nc(-c4ccc(NC(=O)c5cccnc5)cc4Cl)no3)c2)cc1C(F)(F)F`, -57.9% (active).
Still for that read-out and setting: for `O=C(Nc1cccc(-c2nc(-c3ccc(NC(=O)c4cccs4)cc3Cl)no2)c1)Nc1ccc(NC(=O)C2CC2)c(C(F)(F)F)c1` the value was -30.6% (active).
As to `CN1C(=O)N(C)C2Nn3c(s/c(=C\c4ccccn4)c3=O)=NC21` (stereo unspecified), the growth is 114%.
